Reference: PubChem BioAssay (NCI)
About 79,000 compounds went through this panel and 15% of them were active in at least one assay; those are over-represented in the sample as a whole. Activity calls are given as the source filed them. No stated cut-off is given here; in the data, active means growth inhibition above about 70%; inactive means the rest.

Key:
[1] = NCI Yeast Anticancer Drug Screen. Data for the mec2-1 strain (AID 157); settings: S. cerevisiae mec2-1 strain, active compounds read high
How it was run: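 Yeast mec2-1 mutant treated with compound. Readout: growth inhibition vs vehicle controls.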

[2] = NCI Yeast Anticancer Drug Screen. Data for the rad14 strain (AID 159);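 further: 0% = growth of vehicle-treated control cultures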; settings: S. cerevisiae rad14 strain growth inhibition, active compounds read high
How it was run: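 Test compounds were applied to a repair-deficient yeast strain. Its growth was then compared with that of cultures given vehicle alone, and inhibition was expressed relative to those controls.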

[3] = NCI Yeast Anticancer Drug Screen. Data for the sgs1 mgt1 strain (AID 161);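 further: 0% = growth of cultures given vehicle only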; settings: S. cerevisiae sgs1 mgt1 strain, active compounds read high
How it was run: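 Test agents were incubated with a DNA-repair-mutant yeast strain. Growth was then read and compared against vehicle-treated controls.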

[4] = NCI Yeast Anticancer Drug Screen. Data for the CLN2oe strain (AID 163);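 further: 0% = growth of vehicle-only control cultures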; settings: S. cerevisiae CLN2oe strain, active compounds read high
How it was run: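 Read-out: yeast growth inhibition, expressed relative to vehicle-only controls. The strain bears an engineered cell-cycle alteration.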

[5] = NCI Yeast Anticancer Drug Screen. Data for the cln2 rad14 strain (AID 165);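 further: 0% = growth equal to vehicle treated cultures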; settings: S. cerevisiae cln2 rad14 strain, active compounds read high
How it was run: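 cln2 rad14 yeast strain; compound exposure; growth inhibition read vs vehicle controls.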

[6] = NCI Yeast Anticancer Drug Screen. Data for the bub3 strain (AID 167); settings: S. cerevisiae bub3 mutant strain, active compounds read high
How it was run: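 Yeast carrying a defined mutation is treated with each compound, and growth is compared with that of vehicle-exposed cells to give inhibition.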

[7] = NCI Yeast Anticancer Drug Screen. Data for the wt2 strain (AID 169);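 further: 0% = growth of vehicle-treated yeast cultures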; settings: S. cerevisiae wt2 strain growth inhibition, active compounds read high
How it was run: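 Read-out: growth inhibition versus vehicle-treated control cultures after compound exposure of the yeast strain.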

[8] = NCI Yeast Anticancer Drug Screen. Data for the mlh1 strain (AID 171);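 further: 0% = growth of vehicle-treated control cultures of the same strain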; settings: S. cerevisiae mlh1 strain growth inhibition, active compounds read high
How it was run: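 Read-out: growth inhibition versus vehicle controls. Strain: engineered yeast with a defined DNA repair or cell cycle defect, compound-treated.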

[9] = NCI Yeast Anticancer Drug Screen. Data for the sgs1 strain (AID 173);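 further: 0% = growth of vehicle-only control cultures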; settings: S. cerevisiae sgs1 mutant, active compounds read high
How it was run: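 Read-out: yeast growth inhibition relative to vehicle controls, following compound exposure of a strain with a defined DNA repair/cell cycle alteration.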

[10] = NCI Yeast Anticancer Drug Screen. Data for the mlh1 rad18 strain (AID 175); settings: S. cerevisiae mlh1 rad18 strain growth inhibition, active compounds read high
How it was run: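 Yeast w/ defined DNA-repair lesions; compound exposure; growth vs vehicle controls → % inhibition.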

[11] = NCI Yeast Anticancer Drug Screen. Data for the rad18 strain (AID 177); settings: S. cerevisiae rad18 mutant growth inhibition, active compounds read high
How it was run: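 Readout: growth inhibition vs vehicle controls. Cells: genetically altered yeast strain, DNA repair defect.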

[12] = NCI Yeast Anticancer Drug Screen. Data for the wt1 strain (AID 149);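 further: 0% = growth of vehicle-treated wt1 cultures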; settings: S. cerevisiae wt1 strain (SPY 50644) growth inhibition, active compounds read high
How it was run: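 wt1 yeast, compound-treated; % growth inhibition vs vehicle control.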

[13] = NCI Yeast Anticancer Drug Screen. Data for the mgt1 strain (AID 153); settings: S. cerevisiae mgt1 mutant growth inhibition, active compounds read high
How it was run: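 mgt1 yeast grown with test compound; read-out is growth inhibition versus vehicle-treated cultures.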

[14] = NCI Yeast Anticancer Drug Screen. Data for the rad50 strain (AID 155);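 further: 0% = growth of vehicle-only cultures of the same strain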; settings: S. cerevisiae rad50 strain growth inhibition, active compounds read high
How it was run: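 Genetically altered yeast (DNA repair pathway); compound treatment; growth inhibition vs vehicle ctrl.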

[15] = NCI Yeast Anticancer Drug Screen. Data for the rad50EPP+ strain (AID 151);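 further: 0% = growth of vehicle-treated control cultures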; settings: S. cerevisiae rad50 mutant strain, active compounds read high
How it was run: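 Growth inhibition read against vehicle controls in rad50EPP+ yeast, a strain altered in DNA damage repair, after compound exposure.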

[16] = at 5.0 µM (retest, dose inferred, filed as 0.5)
[17] = at 50.0 µM (retest, dose inferred, filed as 5.0)

Measured: growth inhibition

CN1CCc2ccccc2C1Cc1ccccc1NC(=O)c1sc2ccccc2c1Cl (centres undefined)
inactive: [2]; at 1.2 µM -50% | [2]; at 3.7 µM -40% | [2]; at 11.0 µM -24% | [3]; [16] -7% | [4]; at 1.2 µM 14% | [4]; at 3.7 µM 7% | [4]; at 11.0 µM 14% | [4]; at 33.0 µM 62% | [5]; [16] -10% | [5]; [17] 60% | [6]; at 1.2 µM -54% | [6]; at 3.7 µM -22% | [6]; [16] 7% | [6]; at 11.0 µM -33% | [6]; at 33.0 µM 22% | [7]; at 1.2 µM -13% | [7]; at 3.7 µM -13% | [7]; at 11.0 µM -3% | [8]; at 1.2 µM -22% | [8]; at 3.7 µM -16% | [8]; at 11.0 µM 8% | [9]; at 1.2 µM -25% | [9]; at 3.7 µM -20% | [9]; at 11.0 µM 18% | [10]; [16] -8% | [11]; at 1.2 µM -38% | [11]; at 3.7 µM -23% | [11]; at 11.0 µM -16% | [11]; at 33.0 µM 26%
active: [1]; at 100.0 µM 92% | [2]; at 33.0 µM 89% | [2]; at 100.0 µM 93% | [3]; [17] 99% | [3]; at 50.0 µM 99% | [4]; at 100.0 µM 93% | [5]; at 50.0 µM 77.3% | [6]; [17] 94% | [6]; at 50.0 µM 97.5% | [6]; at 100.0 µM 92% | [7]; at 33.0 µM 89% | [7]; at 100.0 µM 93% | [8]; at 33.0 µM 90% | [8]; at 100.0 µM 93% | [9]; at 33.0 µM 90% | [9]; at 100.0 µM 89% | [10]; [17] 93% | [10]; at 50.0 µM 98.2% | [11]; at 100.0 µM 90%

[N-]=N[N+]#I1OC(C(F)(F)F)(C(F)(F)F)c2ccccc21
inactive: [12]; at 1.2 µM 17% | [13]; at 1.2 µM 38% | [14]; at 1.2 µM 58% | [14]; [16] 7% | [1]; at 1.2 µM 45% | [1]; [16] 2% | [4]; at 1.2 µM 40% | [5]; [16] 47% | [6]; at 1.2 µM 28% | [8]; at 1.2 µM 53% | [10]; [16] 34% | [11]; at 1.2 µM 62%
active: [12]; at 3.7 µM 84% | [12]; at 11.0 µM 99% | [12]; at 33.0 µM 99% | [12]; at 100.0 µM 99% | [13]; at 3.7 µM 88% | [13]; at 11.0 µM 99% | [13]; at 33.0 µM 100% | [13]; at 100.0 µM 100% | [14]; at 3.7 µM 90% | [14]; at 11.0 µM 97% | [14]; at 33.0 µM 100% | [14]; [17] 99% | [14]; at 50.0 µM 91.7% | [14]; at 100.0 µM 100% | [1]; at 3.7 µM 91% | [1]; at 11.0 µM 99% | [1]; at 33.0 µM 100% | [1]; [17] 99% | [1]; at 50.0 µM 93.7% | [1]; at 100.0 µM 99% | [3]; [16] 81% | [3]; [17] 98% | [3]; at 50.0 µM 92.8% | [4]; at 3.7 µM 81% | [4]; at 11.0 µM 98% | [4]; at 33.0 µM 99% | [4]; at 100.0 µM 98% | [5]; [17] 98% | [5]; at 50.0 µM 92% | [6]; at 3.7 µM 83% | [6]; [16] 91% | [6]; at 11.0 µM 99% | [6]; at 33.0 µM 100% | [6]; [17] 98% | [6]; at 50.0 µM 92.8% | [6]; at 100.0 µM 97% | [8]; at 3.7 µM 90% | [8]; at 11.0 µM 98% | [8]; at 33.0 µM 99% | [8]; at 100.0 µM 99% | [10]; [17] 99% | [10]; at 50.0 µM 92% | [11]; at 3.7 µM 89% | [11]; at 11.0 µM 98% | [11]; at 33.0 µM 99% | [11]; at 100.0 µM 99%

N/C(=N\OC(=O)NC(Cl)=C(Cl)Cl)c1cc(C(F)(F)F)cc(C(F)(F)F)c1
inactive: [12]; at 1.2 µM 16% | [12]; at 3.7 µM -13% | [12]; at 11.0 µM -19% | [12]; at 33.0 µM 40% | [15]; at 1.2 µM -30% | [15]; at 3.7 µM -48% | [15]; at 11.0 µM -43% | [15]; at 33.0 µM -35% | [15]; at 100.0 µM 17% | [13]; at 1.2 µM -23% | [13]; at 3.7 µM 7% | [13]; at 11.0 µM 6% | [14]; at 1.2 µM -10% | [14]; at 3.7 µM -20% | [14]; [16] 34% | [14]; at 11.0 µM 6% | [14]; at 33.0 µM 59% | [14]; [17] 54% | [1]; at 1.2 µM -33% | [1]; at 3.7 µM -61% | [1]; [16] 36% | [1]; at 11.0 µM -32% | [1]; at 33.0 µM 33% | [1]; [17] 58% | [2]; at 1.2 µM -53% | [2]; at 3.7 µM -36% | [2]; at 11.0 µM -48% | [2]; at 33.0 µM 18% | [3]; [16] -1% | [4]; at 1.2 µM 25% | [4]; at 3.7 µM 11% | [4]; at 11.0 µM 7% | [4]; at 33.0 µM 66% | [5]; [16] 45% | [6]; at 1.2 µM -23% | [6]; at 3.7 µM -9% | [6]; [16] 34% | [6]; at 11.0 µM -30% | [6]; at 33.0 µM 23% | [7]; at 1.2 µM -43% | [7]; at 3.7 µM -32% | [7]; at 11.0 µM -36% | [7]; at 33.0 µM 38% | [8]; at 1.2 µM -27% | [8]; at 3.7 µM -11% | [8]; at 11.0 µM -14% | [8]; at 33.0 µM 57% | [9]; at 1.2 µM -22% | [9]; at 3.7 µM -16% | [9]; at 11.0 µM -9% | [9]; at 33.0 µM 68% | [10]; [16] 42% | [10]; [17] 67% | [11]; at 1.2 µM -20% | [11]; at 3.7 µM -21% | [11]; at 11.0 µM -2%
active: [12]; at 100.0 µM 97% | [13]; at 33.0 µM 74% | [13]; at 100.0 µM 97% | [14]; at 50.0 µM 89% | [14]; at 100.0 µM 97% | [1]; at 50.0 µM 89.3% | [1]; at 100.0 µM 95% | [2]; at 100.0 µM 96% | [3]; [17] 95% | [3]; at 50.0 µM 89.4% | [4]; at 100.0 µM 98% | [5]; [17] 94% | [5]; at 50.0 µM 89% | [6]; [17] 91% | [6]; at 50.0 µM 89.9% | [6]; at 100.0 µM 96% | [7]; at 100.0 µM 96% | [8]; at 100.0 µM 97% | [9]; at 100.0 µM 97% | [10]; at 50.0 µM 88% | [11]; at 33.0 µM 72% | [11]; at 100.0 µM 97%
